Inconclusive results are not listed. Activity calls are given as the source filed them. Unless noted, the call rests on the fitted dose curve; in most records, active means well fitted curve in the direction sought with a large enough effect in the repeat runs; inconclusive means weak or mixed curves; inactive means no such curve, though single readings can be large; an effect the other way counts as inactive or inconclusive.
Legend:
[1] = qHTS assay for small molecule agonists of the p53 signaling pathway (AID 651631; calls by dose curve; further: nearly all actives have a fitted effect of over 15% in size; further: potency means the concentration at half of the fitted maximal effect)
Outline: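 Quantitative high-throughput format: 4,000 p53RE-bla HCT-116 cells/well, 5 h pre-incubation, 16 h compound exposure at 37 °C, 2 h room-temperature substrate step, fluorescence intensity measured.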

[2] = qHTS assay for small molecules that induce genotoxicity in human embryonic kidney cells expressing luciferase-tagged ATAD5 (AID 651632); further: nearly all actives have a fitted effect of over 15% in size
Outline: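 Quantitative HTS in HEK293T expressing luciferase-tagged ATAD5, whose levels rise upon DNA damage. Exposure ran 16 hr at 37C and 5% CO2, with luminescence read 30 min after Amplite addition at room temperature.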

[3] = qHTS assay for small molecule agonists of the p53 signaling pathway - cell viability (AID 651633; calls by dose curve; further: nearly all actives have a fitted effect of over 30% in size; further: potency means the concentration at half of the fitted maximal effect)
Outline: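 Viability counter-read: CellTiter-Glo luminescence (30 min, room temperature) in the same p53RE-bla plates. These plates had been exposed to compounds for 16 h at 37 C.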

[4] = qHTS assay for small molecules that induce genotoxicity in human embryonic kidney cells expressing luciferase-tagged ATAD5 - cell viability (AID 651634; calls by dose curve; further: nearly all actives have a fitted effect of over 25% in size; further: potency means the concentration at half of the fitted maximal effect)
Outline: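 After 15.5 hr incubation with compound at 37C, 5% CO2, HEK293T ATAD5-luciferase cells received CellTiter-Fluor reagent; fluorescence intensity was quantified following 30 min at 37C.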

[5] = qHTS assay for small molecule disruptors of the mitochondrial membrane potential - cell viability (AID 720634; calls by dose curve;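 further: human HepG2 liver cancer cells; series mostly up to about 83 µM; nearly all actives have a fitted effect of over 20% in size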)
Outline: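 ATP-based luminescent viability readout (CellTiter-Glo, 30 min, room temperature) in HepG2 cells multiplexed with the m-MPI membrane potential dye; compound exposure lasted 1 hr at 37 C.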

[6] = qHTS assay to test for compound auto fluorescence at 535 nm (green) in HepG2 cells (AID 720675)
[7] = qHTS assay to test for compound auto fluorescence at 460 nm (blue) in HEK293 cells (AID 720678)
Outline: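 HEK293 cells (2,000/well, medium with 10% dialyzed FBS) attached 4-5 hr, then exposed to compound overnight at 37C, 5% CO2. Blue fluorescence read at 405/460 nm, with triamterene as reference fluorophore.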

[8] = qHTS assay to test for compound auto fluorescence at 590 nm (red) in HEK293 cells (AID 720679)
Outline: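 HEK293 cells (2,000/well, 10% dialyzed FBS) attached 4-5 hr, then dosed with compound or DMSO and incubated overnight at 37C, 5% CO2. Red fluorescence read at 540/590 nm, Rose Bengal sodium as reference fluorophore.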

[9] = qHTS assay to test for compound auto fluorescence at 535 nm (green) in HEK293 cells (AID 720680)
[10] = qHTS assay to test for compound auto fluorescence at 460 nm (blue) in HEK293 cell free culture (AID 720681)
Outline: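 Blue fluorescence (Ex 405/Em 460 nm, triamterene-equivalent) was read immediately after pin transfer of compound or DMSO into medium (DMEM, 10% FBS) without cells.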

[11] = qHTS assay to test for compound auto fluorescence at 535 nm (green) in HEK293 cell free culture (AID 720682)
Outline: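 Measurement is a direct plate read of green fluorescence (485 nm in, 535 nm out) after compound addition to serum-supplemented DMEM lacking cells, with fluorescein used to express intensities.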

[12] = qHTS assay to test for compound auto fluorescence at 590 nm (red) in HEK293 cell free culture (AID 720683)
Outline: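 Red-channel autofluorescence of compounds in culture medium (DMEM, 10% FBS), no cells, measured at 540/590 nm. Rose Bengal sodium is the reference fluorophore for equivalence.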

[13] = qHTS assay to test for compound auto fluorescence at 590 nm (red) in HepG2 cell free culture (AID 720684)
Outline: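 Cell-free; medium MEM + 10% FBS; compound or DMSO added by pintool; read Ex 540/Em 590 nm; Rose Bengal sodium as red reference fluorophore.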

[14] = qHTS assay to test for compound auto fluorescence at 460 nm (blue) in HepG2 cell free culture (AID 720685)
Outline: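 Cell-free plates of MEM plus 10% FBS received 23 nL compound or DMSO vehicle; blue-channel (405/460 nm) intensity scored against triamterene as reference fluorophore.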

[15] = qHTS assay to test for compound auto fluorescence at 535 nm (green) in HepG2 cell free culture (AID 720686)
[16] = qHTS assay to test for compound auto fluorescence at 460 nm (blue) in HepG2 cells (AID 720687)
Outline: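 Blue-channel autofluorescence (Ex/Em 405/460 nm, triamterene-equivalent) was measured after 1 hr compound exposure at 37 C, 5% CO2. Cells were HepG2, plated overnight at 37 C in MEM plus 10% FBS.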

[17] = qHTS assay to test for compound auto fluorescence at 590 nm (red) in HepG2 cells (AID 720674)
Outline: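 1 hr compound incubation on HepG2 cells, 37 C, 5% CO2; plate read ex 540 nm / em 590 nm; intensities reported as Rose Bengal sodium equivalents.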

[18] = target: Glucocorticoid receptor (Homo sapiens) (UniProt P04150); assay: qHTS assay to identify small molecule antagonists of the glucocorticoid receptor (GR) signaling pathway (AID 720692; active means well fitted inhibition curve with a large enough effect in the signal ratio in the repeat runs, not every such curve was filed as active; the % refers to the signal ratio)
Outline: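 Quantitative HTS in antagonist format: HeLa cells expressing endogenous GR and a stably integrated GRE-bla reporter, stimulated with 5 nM dexamethasone (final) alongside test compounds for 18 h.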

[19] = target: Glucocorticoid receptor (Homo sapiens) (UniProt P04150); assay: qHTS assay to identify small molecule agonists of the glucocorticoid receptor (GR) signaling pathway (AID 720691; active means well fitted activation curve with a large enough effect in the signal ratio in the repeat runs, not every such curve was filed as active; the % refers to the signal ratio)
Outline: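 Cells: GR-bla HeLa, endogenous GR with stably integrated GRE-beta-lactamase reporter. Treatment 18 h, 37 C, compounds delivered in DMSO. Detection via LiveBLAzer B/G FRET substrate, 2 h RT, fluorescence intensity.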

[20] = qHTS assay for small molecule disruptors of the mitochondrial membrane potential (AID 720635); further: potency means the concentration at half of the fitted maximal effect
Outline: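 Mitochondrial membrane potential tracked with Mito-MPS dye, red aggregates (ex 540/em 590 nm) against green monomers (ex 490/em 535 nm). Compound treatment 1 hr at 37C, dye 30 min in HepG2.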
On the % scale 0 is the no-effect control and ±100 the full control effect.

Glucocorticoid receptor (Homo sapiens), sequence (P04150 whole entry, looked up): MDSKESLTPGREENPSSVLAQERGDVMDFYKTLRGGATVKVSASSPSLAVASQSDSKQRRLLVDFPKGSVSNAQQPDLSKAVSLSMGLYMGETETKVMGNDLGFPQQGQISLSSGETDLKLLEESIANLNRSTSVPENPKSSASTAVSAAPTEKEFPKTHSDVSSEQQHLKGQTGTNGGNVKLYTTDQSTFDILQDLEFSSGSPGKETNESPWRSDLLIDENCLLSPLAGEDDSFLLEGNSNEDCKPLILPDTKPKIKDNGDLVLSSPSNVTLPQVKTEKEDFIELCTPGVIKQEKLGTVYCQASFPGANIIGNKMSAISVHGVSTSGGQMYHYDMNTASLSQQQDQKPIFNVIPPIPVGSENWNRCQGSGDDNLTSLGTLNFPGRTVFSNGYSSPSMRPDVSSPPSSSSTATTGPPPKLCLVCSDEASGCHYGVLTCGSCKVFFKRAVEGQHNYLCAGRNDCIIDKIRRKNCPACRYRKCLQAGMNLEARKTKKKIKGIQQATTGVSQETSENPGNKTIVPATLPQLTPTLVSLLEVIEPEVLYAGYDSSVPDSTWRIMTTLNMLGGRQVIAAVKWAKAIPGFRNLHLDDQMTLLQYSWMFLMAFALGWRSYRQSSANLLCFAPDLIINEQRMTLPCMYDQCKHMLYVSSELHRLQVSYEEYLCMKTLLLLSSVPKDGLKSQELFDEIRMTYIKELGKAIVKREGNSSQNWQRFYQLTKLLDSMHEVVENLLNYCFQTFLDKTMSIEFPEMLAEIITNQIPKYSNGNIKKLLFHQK

Brc1cc2ccccc2c2ccccc12
inactive: Potency [1] | Potency [2] | Potency [3] | Potency [4] | Potency [5] | outcome [6] | Potency [7] | outcome [8] | outcome [9] | Potency [10] | outcome [11] | outcome [12] | outcome [13] | Potency [14] | outcome [15] | Potency [16]

O=C1CCCCCCCCCCOCCCCO1
inactive: Potency [1] | Potency [2] | Potency [3] | Potency [4] | Potency [5] | outcome [17] | outcome [6] | outcome [8] | Potency [10] | outcome [11] | outcome [12] | outcome [13] | outcome [15] | Potency [16] | Potency [18]

CC(C)COCC(CN(Cc1ccccc1)c1ccccc1)N1CCCC1 (configuration not stated)
active: Potency [1] 13.3 µM | Potency [3] 11.9 µM | Potency [4] 9.44 µM
inactive: Potency [2] | outcome [17] | outcome [6] | Potency [7] | outcome [8] | outcome [9] | Potency [10] | outcome [11] | outcome [12] | Potency [14] | outcome [15] | Potency [16] | Potency [19]

CCC(C)COC(=O)CC(C)C (configuration not stated)
inactive: Potency [1] | Potency [2] | Potency [3] | Potency [4] | Potency [5] | outcome [17] | outcome [6] | Potency [7] | outcome [8] | Potency [10] | outcome [11] | outcome [12] | Potency [14] | outcome [15]

CCCCCCC(C)(C)C(=O)O
inactive: Potency [1] | Potency [2] | Potency [3] | Potency [4] | Potency [5] | outcome [6] | Potency [7] | outcome [8] | outcome [9] | Potency [10] | outcome [11] | outcome [12] | outcome [13] | outcome [15] | Potency [16] | Potency [19] | Potency [18]

CC1(C)[C@@H](OC(=O)CCC(=O)O)CC[C@]2(C)[C@H]3C(=O)C=C4[C@@H]5C[C@@](C)(C(=O)O)CC[C@]5(C)CC[C@@]4(C)[C@]3(C)CC[C@@H]12
inactive: Potency [1] | Potency [2] | Potency [3] | Potency [4] | Potency [5] | fluorescence, % of fluorescein control [6] -0.0594% [at 18.6 µM] | fluorescence, % of triamterene [7] 0.0377% [at 18.6 µM] | fluorescence, % of fluorescent control [8] 0.163% [at 18.6 µM] | fluorescence, % of fluorescein [9] -0.0149% [at 18.6 µM] | fluorescence, % of fluorescent control [10] -0.141% [at 18.6 µM] | activity change [11] -0.0002% [at 18.6 µM] | fluorescence, % of fluorescent control [12] 0.073% [at 18.6 µM] | fluorescence, % of Rose Bengal [13] 0.105% [at 18.6 µM] | fluorescence, % of fluorescent control [14] 0.0251% [at 18.6 µM] | fluorescence, % of fluorescein control [15] 0.0091% [at 18.6 µM] | fluorescence, % of fluorescent control [16] -0.0128% [at 18.6 µM] | Potency [18]

Cc1ccc(C(C)(C)O)cc1
inactive: Potency [1] | Potency [2] | Potency [3] | Potency [4] | outcome [17] | outcome [6] | Potency [7] | outcome [8] | outcome [9] | Potency [10] | outcome [11] | outcome [12] | outcome [13] | Potency [14] | outcome [15] | Potency [16] | Potency [19] | Potency [18]

C(=C\c1ccccc1)/c1ccccc1
inactive: Potency [1] | Potency [2] | Potency [3] | Potency [4] | outcome [6] | Potency [7] | outcome [8] | outcome [9] | Potency [10] | outcome [11] | outcome [12] | outcome [13] | Potency [14] | outcome [15] | Potency [16]

CC(=O)OCCN(CCOC(C)=O)c1ccc(N=Nc2ccc([N+](=O)[O-])cc2C#N)cc1
active: Potency [4] 61.1 µM | Potency [20] 6.86 µM
inactive: Potency [1] | Potency [2] | Potency [3] | outcome [17] | outcome [6] | Potency [7] | outcome [8] | outcome [9] | Potency [10] | outcome [11] | outcome [12] | outcome [13] | outcome [15] | Potency [16] | Potency [19]

CCCCCCCC/C=C\CCCCCCCCCCCC(=O)O
inactive: Potency [1] | Potency [2] | Potency [3] | Potency [4] | Potency [20] | outcome [6] | outcome [8] | outcome [9] | Potency [10] | outcome [11] | outcome [12] | outcome [13] | Potency [14] | outcome [15]

O=C(O)c1ccc(OCCCOc2ccc(C(=O)O)cc2)cc1
inactive: Potency [1] | Potency [2] | Potency [3] | Potency [4] | Potency [20] | outcome [17] | outcome [6] | Potency [7] | outcome [8] | outcome [9] | Potency [10] | outcome [11] | outcome [12] | outcome [13] | outcome [15] | Potency [16]

COc1cc(Nc2c(C#N)cnc3cc(OCCCN4CCN(C)CC4)c(OC)cc23)c(Cl)cc1Cl
inactive: Potency [2] | outcome [17] | outcome [6] | Potency [7] | outcome [8] | outcome [9] | Potency [10] | outcome [11] | outcome [12] | outcome [13] | Potency [14] | outcome [15] | Potency [16]
active: Potency [1] 11.9 µM | Potency [3] 26.6 µM | Potency [4] 29.8 µM | Potency [20] 0.376 µM

CC(=O)Nc1ccc(C)cc1C
inactive: Potency [1] | Potency [2] | Potency [3] | Potency [4] | Potency [5] | outcome [6] | Potency [7] | outcome [8] | Potency [10] | outcome [11] | outcome [12] | outcome [13] | Potency [14] | outcome [15]

N#[N+]c1ccc2c(S(=O)(=O)[O-])cccc2c1O
inactive: Potency [1] | Potency [2] | Potency [3] | Potency [4] | Potency [5] | outcome [6] | Potency [7] | outcome [8] | outcome [9] | Potency [10] | outcome [11] | outcome [12] | outcome [13] | outcome [15] | Potency [16]

CC(C)=CCC/C(C)=C/CC/C(C)=C/CCC(=O)OC/C=C(\C)CCC=C(C)C
inactive: Potency [1] | Potency [2] | Potency [3] | Potency [4] | Potency [5] | outcome [6] | outcome [8] | outcome [9] | Potency [10] | outcome [11] | outcome [12] | outcome [13] | Potency [14] | outcome [15] | Potency [16] | Potency [19]

Reference: PubChem BioAssay (Tox21)
